# Unmarked numbers belong to inactive results. How the calls were made is not given here.
# Biological target: Pantothenate synthetase (Mycobacterium tuberculosis (strain ATCC 25618 / H37Rv)) (UniProt P9WIL5)
# Test: Coupled enzyme confirmation of inhibitors against recombinant Mtb PanC (AID 375);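 further: 0% = full reaction with vehicle and 100% = no enzyme background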
# Conditions: coupled enzyme assay; at 10 µM, hits give high values
# Sequence of Pantothenate synthetase (Mycobacterium tuberculosis (strain ATCC 25618 / H37Rv)) (P9WIL5 whole entry, looked up): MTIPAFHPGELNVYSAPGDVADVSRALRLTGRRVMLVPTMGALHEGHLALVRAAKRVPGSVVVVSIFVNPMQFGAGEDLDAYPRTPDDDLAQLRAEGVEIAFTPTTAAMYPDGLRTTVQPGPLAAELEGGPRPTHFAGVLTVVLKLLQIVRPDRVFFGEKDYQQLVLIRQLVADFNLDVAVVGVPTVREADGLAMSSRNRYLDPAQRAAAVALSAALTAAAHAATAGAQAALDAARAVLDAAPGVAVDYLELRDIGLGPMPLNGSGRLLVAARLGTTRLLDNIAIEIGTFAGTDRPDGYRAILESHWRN
row,SMILES,inhibition [%]
1,COCCn1nnnc1C(c1ccc(OC)cc1)N1CCN(c2ccccc2F)CC1 (stereo not given),0
2,Cc1oc2cc(O)ccc2c(=O)c1-c1cnn(-c2ccccc2)c1,5
3,CCOCCCNc1ncnc2c1[nH]c1ccccc12,0
4,COc1cc(C2C3=C(CC(C)(C)CC3=O)Nc3c2c(=O)[nH]c(=O)n3Cc2ccccc2)ccc1O (stereo not given),4
5,COc1cc(NC(=O)CC(C)C)ccc1NC(=O)c1ccco1,1
6,O=C(COc1ccccc1)N1CCN(C(=O)c2cccc(F)c2)CC1,1
7,CCc1[nH]nc2c1C1(CCN(C(=O)OCc3ccccc3)CC1)C(C#N)=C(N)O2,0
8,COc1ccc(CCNc2oc(Cc3cccc4ccccc34)nc2C#N)cc1OC,5
9,Cc1ccc(-c2cn3nc(C)c(C)nc3n2)cc1,1
10,Cc1[nH]c2ccccc2c(=O)c1CN(C)Cc1ccccc1,6
11,Cc1n[nH]c(C)c1S(=O)(=O)Nc1ccc2c(c1)OCCO2,0
12,CCc1ccccc1NC(=O)CSC1=C(C#N)C(c2ccc(O)c(OC)c2)C2=C(CCCC2=O)N1 (stereo not given),6
13,CCOc1cc(C(=O)N(C)Cc2cc3ccccc3[nH]c2=O)cc(OCC)c1OCC,7
14,O=C(CCCSc1nc2ccccc2s1)NC1=NCCS1,0
15,C=CCn1c(Cc2csc(N)n2)nnc1SCC(=O)OCC,1
16,COC(=O)C1=C(C)C(c2cccs2)NC(=O)N1C (stereo not given),0
17,CC(C)Oc1cc2oc(=O)c3c(c2cc1Cl)CCC3,0
18,N#Cc1nc(-c2ccc(Cl)cc2)oc1NCCc1ccccn1,0
19,Cc1cc(C)n(-c2nc(C)nc3c2cnn3-c2ccccc2)n1,0
20,COc1ccc(Cn2c(=O)[nH]c3cc(C(=O)NCCCN4CCCC4)ccc3c2=O)cc1,5

row,SMILES,inhibition [%]
1,COC(=O)CSc1nc2sc3c(c2c(=O)n1C1CCCCC1)CCN(C)C3,0
2,CC1CCN(CCc2nc3cc(NS(=O)(=O)c4ccc(F)cc4)ccc3n2C)CC1,5
3,c1ccn2c(SCc3cn4ccsc4n3)nnc2c1,1
4,COc1ccc(S(=O)(=O)Cc2ccc(C(=O)NCCc3ccc(S(N)(=O)=O)cc3)o2)cc1,0
5,COc1ccc2c(c1OC)C(=O)OC2CC(=O)c1ccc(O)cc1 (stereo not given),0
6,O=C(c1cccc(Cl)c1)N1CCN(Cc2ccncc2)CC1,0
7,CCOC(=O)N1CCC(Nc2c(-c3ccc(C)cc3)c(=O)c2=O)CC1,0
8,C=CCn1c(SCC(=O)C(C)(C)C)nnc1-c1ccccn1,3
9,COc1cc(NC2=CC(=O)CC(C)(C)C2)cc(OC)c1,0
10,C=CCNc1oc(-c2cccc3ccccc23)nc1C#N,0
11,CCCCNC(=O)OC(C)CNC(=O)Oc1cccc(C)c1 (stereo not given),0
12,CC(=O)C1=C(O)C(=O)N(Cc2ccco2)C1c1ccc2c(c1)OCO2 (stereo not given),3
13,Cc1ccc(NC(=O)N2CCC(c3nc4c(nnn4Cc4cccc(Cl)c4)c(=O)[nH]3)CC2)cc1,0
14,COc1ccc2cc(CN(CCO)C(=O)c3ccccc3F)c(=O)[nH]c2c1,5
15,CCn1c(Cc2ccccc2)nnc1SCC(=O)Nc1cc(C)on1,0
16,COc1cccc(CNC(=O)CCS(=O)(=O)c2cccc3nsnc23)c1,6
17,Cc1ccc(-c2cc(C(=O)N3CCCC3)no2)cc1,0
18,CC(C)CCN1CC(C(=O)NCc2ccccc2)CC1=O (stereo not given),0
19,COCCN(CCOC)S(=O)(=O)c1ccc(C(=O)Nc2nnc(C3CC3)o2)cc1,0
20,O=C1CN(c2nc3ccccc3n3cnnc23)CC(=O)N1CCc1ccccc1,4

# Source: PubChem BioAssay
